Assay outcomes: PubChem BioAssay, National Center for Advancing Translational Sciences (NCATS)
G9a inh = G9a (human) methyltransferase inhibition | G9a H3K9 monomethylation, AlphaScreen, 2 h | AID 504332 | Potency, µM (highest dose often 102 µM), inactives show at the top dose activity, negative = inhibition, usual class: inhibitors | 350,000 tested, 8.8% active; note: % is set by controls: 0 for no effect and ±100 for the full control effect; nearly all actives have a fitted effect of over 75% in size
Target sequence (Q96KQ7 913-1193 limits assumed): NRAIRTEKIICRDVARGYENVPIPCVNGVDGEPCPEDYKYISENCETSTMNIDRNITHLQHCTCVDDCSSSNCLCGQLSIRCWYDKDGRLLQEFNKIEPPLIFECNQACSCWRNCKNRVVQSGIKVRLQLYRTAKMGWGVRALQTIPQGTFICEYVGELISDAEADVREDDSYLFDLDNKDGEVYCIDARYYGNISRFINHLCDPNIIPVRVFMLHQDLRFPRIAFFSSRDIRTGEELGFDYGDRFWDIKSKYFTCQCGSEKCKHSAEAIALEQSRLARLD
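Chemiluminescent proximity detection of H3K9 monomethylation, read after 10 min bead incubation in the dark. Reaction: 20 nM G9a, 500 nM biotin-H3K9 peptide, 20 uM SAM cofactor, 2 h, room temperature, following 15 min enzyme-compound preincubation.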
HP1b chromo inh = blocks HP1-beta chromodomain binding to methylated histone tails | 390,000 tested, 0.56% active | AlphaScreen HP1-beta / biotin-H3K9me3 peptide binding | Potency, µM (doses to about 114 µM), inactives show at the highest dose activity change, negative = inhibition, hits mostly inhibitors | AID 540317; note: nearly all actives have a fitted effect of over 70% in size
Target sequence (P83916 whole entry, looked up): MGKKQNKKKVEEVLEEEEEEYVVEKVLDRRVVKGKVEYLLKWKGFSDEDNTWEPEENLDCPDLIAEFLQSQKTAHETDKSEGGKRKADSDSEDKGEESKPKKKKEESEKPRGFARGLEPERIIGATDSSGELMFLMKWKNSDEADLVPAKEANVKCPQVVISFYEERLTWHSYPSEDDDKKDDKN
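HP1-beta protein (50 nM final) preincubated 30 min at room temperature with biotinylated H3(1-18)K9me3 peptide (50 nM) in PBS pH 7.4, 0.01% Tween-20, then compound added for 30 min. AlphaScreen streptavidin donor/nickel chelate acceptor beads (10 ug/mL final), 30 min dark, luminescence read.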
BAZ2B inh = inhibitors of human BAZ2B bromodomain. Q9UIF8. AlphaScreen BAZ2B-H3K14Ac peptide displacement. Potency, µM (top dose mostly 114 µM), for inactives: top-dose activity change, negative = inhibition, actives largely listed as inhibitors. 360,000 tested, 4.4% active. AID 504333; note: % is set by controls: 0 for no effect and ±100 for the full control effect; nearly all actives have a fitted effect of over 60% in size
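Complex of BAZ2B and biotin-H3K14Ac (50 nM apiece) forms over 30 min at RT, then faces library compounds up to 110 uM for another 30 min; AlphaScreen beads added, 20 min dark incubation, luminescence read.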
JMJD2A Tudor = blocks the human JMJD2A Tudor domain; O75164; AlphaScreen JMJD2A-Tudor / H3K4me3 peptide binding; Potency, µM (top dose mostly 114 µM), for inactives: top-dose activity change, negative = inhibition, usual class: inhibitors; 390,000 tested, 4.4% active; AID 504339; note: % is set by controls: 0 for no effect and ±100 for the full control effect; nearly all actives have a fitted effect of over 50% in size
Sfp inh = blocks B. subtilis Sfp PPTase activity; Biochemical Sfp PPTase activity, qHTS; Potency, µM, without a hit: largest response in the series, negative = inhibition, hits mostly inhibitors; 310,000 tested, 3.5% active; AID 1490;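 note: the enzyme is Sfp with the accession as filed and its product quenches rhodamine fluorescence; 0% = enzyme reaction without inhibitor and -100% = no enzyme wells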
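Reaction rates are the 30-min fluorescence difference (ex 525, em 598 nm) in wells containing 15 nM Sfp, 5 uM rhodamine-CoA and 12.5 uM BHQ-2-YbbR at pH 7.6 with 10 mM MgCl2.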
L3MBTL1 inh = inhibitors of human L3MBTL1; AlphaScreen L3MBTL1–H3K9me1 peptide binding; Q9Y468; Potency, µM (titrated, usually from 57.1 µM), without a hit: at the highest dose activity, negative = inhibition, most hits filed as inhibitors; 230,000 tested, 0.66% active; note: % is set by controls: 0 for no effect and ±100 for the full control effect; nearly all actives have a fitted effect of over 60% in size
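AlphaScreen assay: L3MBTL1 (50 nM final) was preincubated 30 min at room temperature with biotinylated H3(1-15)K9me1 peptide (75 nM final), then 30 min with library compounds; streptavidin donor and nickel chelate acceptor beads (10 ug/mL final) added, 30 min dark.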
Numbers without * were called inactive; ? = inconclusive; nt = no result shown; ! = a repeat was not active; [ ] = dose if it differs, or a comment. Rows were chosen to be rich in hits. Some 12% of all compounds tested hit in one or more screens of this group. Calls come from the whole dose curve; as a rule, active = well fitted curve in the direction sought with a large enough effect; inconclusive = small, poorly fitted or top-dose-only effect, or another doubt; inactive = no such curve, though single readings can be large; an effect the other way counts as inactive or inconclusive. Potency is the fitted concentration of half-maximal effect.

SMILES | G9a inh | HP1b chromo inh | BAZ2B inh | JMJD2A Tudor | Sfp inh | L3MBTL1 inh
CC(=O)c1cc(-c2ccccc2)n(CCC(=O)NC2CCCC2)c1C | 3% | 6% | 50µM* | -18% | -9% | nt
Cc1cc(C)n2nc(C(=O)OCC(=O)Nc3ccc(F)cc3F)nc2n1 | 4%[59 µM] | 12% | -2% | -7% | nt | 6%
Cc1ccc(CSc2nc3cccnc3n2Cc2ccc(C(=O)NCc3ccco3)cc2)cc1 | ? | 7% | -1% | -23% | nt | nt
Cc1cc(C)c(Cn2c3ccccc3c3cnn(CC(=O)NCCc4ccccc4)c(=O)c32)c(C)c1 | 28%[59 µM] | 57% | -3% | 9% | nt | nt
C[n+]1cccc(CNC(=O)/C=N/O)c1 | 40µM* | 10% | 56µM* | ? | -2% | 4%
Cc1nn(-c2ccccc2)c(C)c1NC(=O)COC(=O)CC(C)c1ccccc1 (centres undefined) | ? | 27% | 8% | 16µM* | nt | 8%
Cc1cc(C)c(NC(=O)Nc2ccccc2)c(C)n1 | 5%[12.7 µM] | 13% | 5% | -11% | nt | -1%
Cc1cccc(NC(=O)c2cc(-c3ccco3)nc3ccccc23)n1 | 32µM* | 34% | ? | -26% | 22µM* | -6%
Cc1cc(C)cc(NC2=C(N)C(=O)c3ccccc3C2=O)c1 | 1.6µM* | -19% | ? | ? | 18% | nt
CN(C)c1ccc(C=Nc2ccc(N(C)C)cc2)cc1 | ? | 50µM* | 20µM* | 56µM* | 22µM* | ?
CN1CCc2nc(SCC(=O)Nc3cccc(F)c3)c(C#N)c(-c3cccs3)c2C1 | nt | -21% | 50µM* | ? | 79µM* | -4%
Cc1c(OCC(=O)C(C)(C)C)ccc2c3c(c(=O)oc12)CCCC3 | 12% | 30% | -20% | -5% | 5% | -3%
COc1ccc(C2C(C#N)=C(N)Oc3n[nH]c(C)c32)cc1Cn1nc(C)c([N+](=O)[O-])c1C (centres undefined) | 10µM* | 8% | -8% | -30% | -10% | ?
COc1ccc(CCNC(=O)CCn2c(=O)c3ccccc3n(Cc3ccccc3F)c2=O)cc1OC | -9%[59 µM] | 21% | 3% | -13% | nt | nt
Cn1nnnc1Sc1ncnc2scc(-c3cccc(C#N)c3)c12 | nt | nt | nt | -8% | nt | nt
O=C(CSc1nc2ccc(Cl)cc2[nH]1)NC1CCCC1 | 25µM* | 20% | ? | -17% | -1% | nt
N#Cc1ccc(OCC(=O)Nc2ccncc2)cc1 | 50µM* | 35% | -11% | -2% | -24% | nt
CC(=O)c1ccc(NC(=O)/C=C/c2ccc(C)o2)cc1 | 11µM* | ? | ? | 50µM* | nt | nt
Cc1nc(SC2C=CS(=O)(=O)C2)n[nH]1 (centres undefined) | 50µM* | 8% | ? | 56µM* | 7% | nt
C[C@@H]1Cc2ccccc2N1NC(=O)c1ccc(Cl)c(S(N)=O)c1 (some centres undefined) | 23%[21.5 µM] | nt | nt | nt | 13% | nt
CC1Cc2ccccc2N1C(=O)c1ccc(N2CCCC2)c([N+](=O)[O-])c1 (centres undefined) | ? | -15% | 25µM* | 45µM* | -10% | ?
CCN(CC)C(=O)CSC1=C(C#N)C(c2ccco2)C(C(=O)OCCOC)=C(C)N1 (centres undefined) | 25µM* | 26% | ? | 79µM*! | 56µM* | -10%
Cc1ccc(C)c(C(=O)NCCN(C)C)c1 | 11%[59 µM] | 35% | 8% | 2% | 17% | 8%
O=C(CN1CCCN(S(=O)(=O)c2ccc(F)cc2)CC1)Nc1cccc(F)c1 | 32µM* | 42% | 0% | -13% | -11% | nt
Cn1ccnc1Sc1cc(NCCCO)c([N+](=O)[O-])c2nonc12 | 56µM* | 3% | -8% | -16% | ? | 17%
SMILES | G9a inh | HP1b chromo inh | BAZ2B inh | JMJD2A Tudor | Sfp inh | L3MBTL1 inh
COc1ccc(CCNC(=O)c2ccc3nc(-c4ccco4)c(-c4ccco4)nc3c2)cc1OC | ? | ? | 50µM* | ? | 10µM* | ?
Cc1ccccc1OCC(=O)NCC(=O)OCc1cccc2ccccc12 | nt | 33%[57 µM] | nt | -13%[57.1 µM] | nt | nt
Oc1ccc2ccccc2c1CNc1ccc2ccccc2c1 | nt | ? | nt | 32µM* | nt | nt
O=C(Nc1ccncc1)c1ccc(-c2ccccc2)cc1 | -4%[59 µM] | 16% | -34% | -26% | 12% | nt
CCc1ccc(Nc2n[n+](-c3ccccc3)c(-c3ccc(C(=O)O)cc3)s2)cc1 | 32µM* | -9% | 35µM* | 79µM* | 45µM* | -2%
Cc1cc2c(s1)c1cnn(Cc3ccc(F)cc3)c(=O)c1n2C | nt | nt | nt | -27% | nt | nt
N=c1n(CCN2CCCCC2)c2ccccc2n1CC(=O)c1ccc(Cl)c(Cl)c1 | nt | 1% | 32µM* | -28% | 35µM* | -19%
CCc1ccc(NC(=O)c2nc(S(=O)(=O)Cc3ccccc3)ncc2Cl)cc1 | ? | nt | -26% | nt | -26% | nt
COc1ccc(-c2nc3ccc(NS(=O)(=O)c4ccc(Cl)cc4)cc3o2)cc1 | -33%[59 µM] | 2% | -27% | -33% | nt | nt
Cc1ncc(CO)c(/C=N/N=C/c2ccccc2O)c1O | 14%[59 µM] | -2% | ? | ? | -11% | 16%
Cc1onc(-c2ccccc2)c1C(=O)NNC(=S)NC(=O)c1ccc2c(c1)OCO2 | 50µM* | -16% | -17% | -36% | 19% | 10%
CC(=O)Nc1cccc(/C(C)=N\NC(=O)c2ccc(Cn3nc([N+](=O)[O-])c(Cl)c3C)o2)c1 | 0%[2.33 µM] | -7% | -3% | 50µM* | 0% | 5%
O=C(N/N=C/c1ccoc1)c1cc(O)cc(O)c1 | nt | 45µM* | 20µM* | 25µM* | 1% | nt
CCc1ccc(Cn2c(CNS(=O)(=O)c3ccc(Cl)s3)nc3cccnc32)cc1 | 53%[59 µM] | 13%[57 µM] | 3% | -4% | nt | nt
CCN(CC)c1ccc(NC(=O)CCCCCN2C(=O)c3ccccc3C2=O)cc1 | 2.5µM* | ? | 45µM* | 25µM* | -11% | ?
CCCc1nnc(NC(=O)CSc2ncn[nH]2)s1 | 35µM* | 21% | -39% | -15% | 3% | 14%
